The nature of assay [1]: circadian clock period modulators, cell-based, LOPAC library, luminescence reporter (AID 2774).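 Note: values are relative to mean of DMSO wells on each plate.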 As to conditions: circadian reporter cells, at 7 µM, actives lie on both sides.
Assay [2] has as its system Hepatitis C virus NS3 helicase. In words: HCV NS3 helicase inhibitors, primary screen, biochemical, fluorescence polarization, LOPAC1280 library (AID 687035; in the data active = inhibition above about 37%). As to conditions: Purified HCV NS3 helicase, Cy5-dT15 ssDNA binding fluorescence polarization; stronger effect = higher value; concentration not given here.
A short description of assay [3]: Cy5 fluorescence quenching or enhancement artefacts, artefact control for HCV NS3 helicase inhibitor project, biochemical, LOPAC1280 (AID 687037). As to conditions: Cy5-DNA-NS3h complex fluorescence interference counterscreen.
In assay [4] the test system is Aerobactin synthetase IucA (Klebsiella pneumoniae). Nature of the assay: IucA aerobactin synthetase inhibitors, biochemical, Tocris library, absorbance (AID 1345561).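 Note: 100% = enzyme without compound and 0% = no enzyme.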 Particulars: purified IucA enzyme assay, absorbance (OD) read-out; stronger effect = lower value;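 tested at 8 µM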.
Assay [5] can be described thus: sensitizers of A549 cells to miR-34 induction, primary screen, imaging, A549 dox-inducible miR-34, nuclei and caspase counts (AID 1347080;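 active = compounds whose cell count with miR-34 switched on is under 0.7 times the count with it off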). Particulars: A549 miR-34 inducible, Hoechst nuclei count, 48 h.
A short description of assay [6]: phospholipid biosynthesis inhibitors in animal cells, primary screen, cell-based, LOPAC library, screen 4 (AID 1347384). As to conditions: phospholipid biosynthesis inhibition screen, at 10 µM.
A short description of assay [7]: viability rescue of complex I mutant cybrids, primary screen, cell-based, galactose medium, ATP luminescence (AID 1645843;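 active = z-score of at least 1.8 in each of two replicates, scored against plate mean and spread of sample wells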;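 note: positive z means more ATP and so rescue of galactose-driven cybrid death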). Particulars: complex I mutant cybrid cells, 72 h, stronger effect = higher value.
Where [8] appears, read: stronger effect = lower value, cell number ratio, induced over uninduced.
The mark [9] stands for this setting: measured here: relative caspase fold change +Dox/-Dox.
Where [10] appears, read: measured here: total cells with miR-34 induction, stronger effect = lower value.
Setting [11] is: measured here: total cells without miR-34 induction.

Several values for one entry are separate records, joined by “and”; a condition that tells them apart may be missing. Equal entries are not always repeated. Activity calls are given as the source filed them. Unless noted, the rule behind the calls is not given here.

Regarding `CC[C@H](NC(=O)c1c(C)c(-c2ccccc2)nc2ccccc12)c1ccccc1`, the period change in assay [1] is 0.09 h (inactive). Further, the inhibition in assay [2] is 1% (inactive). Further, the fluorescence ratio (interference) in assay [3] is 1 (inactive). Further, in assay [4], the remaining activity is 110% (inactive). Further, the fold change in assay [5] (setting [8]) was 1.28 (inactive) and 0.912 (inactive); in assay [5] (setting [9]), 1.6 and 0.801. For the same molecule, the cell count in assay [5] (setting [10]) is 6890 and 7500; in assay [5] (setting [11]), 5390 and 8230. In addition, in assay [6], the call was inactive. Moreover, the z-score in assay [7] is 1.77 (inactive) and 1.96 (inactive).
Take `COC(=O)[C@H](NC(=O)c1cc(-c2ccccc2)nc2ccccc12)c1ccccc1`: the period change in assay [1] was -0.11 h (inactive). The inhibition in assay [2] was -1% (inactive). Moreover, the fluorescence ratio (interference) in assay [3] was 1 (inactive). Further, the remaining activity in assay [4] was 100% (inactive). For the same molecule, the fold change is 1 (inactive) and 0.927 (inactive) in assay [5] (setting [8]); 0.906 and 0.535 in assay [5] (setting [9]). Besides, the cell count in assay [5] (setting [10]) is 9010 and 8560; in assay [5] (setting [11]), 8980 and 9240. Moreover, in assay [6], the molecule was called inactive. The z-score in assay [7] is 0.22 (inactive) and -0.03 (inactive).
As for `CC(C)(C)NCC(O)COc1cccc2[nH]c(=O)[nH]c12` (stereo not given), the period change in assay [1] was -0.075 h (inactive). In addition, the inhibition in assay [2] is -3% (inactive). For the same molecule, the fluorescence ratio (interference) in assay [3] was 1 (inactive). Further, in assay [4], the remaining activity is 89.1% (inactive). Moreover, the fold change was 0.952 (inactive) and 0.913 (inactive) in assay [5] (setting [8]); 1.58 and 1.07 in assay [5] (setting [9]). For the same molecule, the cell count in assay [5] (setting [10]) was 9940 and 8700; in assay [5] (setting [11]), 10400 and 9520. The result in assay [6] was inactive. In addition, in assay [7], the z-score is 0.24 (inactive) and 0.505 (inactive).
Take `COC1(C2=NCCN2)COc2ccccc2O1` (stereo not given): the period change in assay [1] was 0.04 h (inactive). In addition, the inhibition in assay [2] was -3% (inactive). Also, the fluorescence ratio (interference) in assay [3] is 0.9 (inactive). The remaining activity in assay [4] is 126% (inactive). The fold change was 0.986 (inactive) and 0.983 (inactive) in assay [5] (setting [8]); 1.8 and 0.411 in assay [5] (setting [9]). For the same molecule, the cell count is 10100 in assay [5] (setting [10]); 10300 and 10200 in assay [5] (setting [11]). The molecule was called inactive in assay [6]. The z-score in assay [7] is -0.135 (inactive) and -0.24 (inactive).
Turning to `C[C@@H](CN1CCC(Cc2ccccc2)CC1)[C@@H](O)c1ccc(O)cc1`, the period change in assay [1] was 0.12 h (inactive). Also, in assay [2], the inhibition was -3% (inactive). In assay [3], the fluorescence ratio (interference) is 1 (inactive). Further, in assay [4], the remaining activity is 113% (inactive). Besides, the fold change in assay [5] (setting [8]) is 0.971 (inactive) and 0.906 (inactive); in assay [5] (setting [9]), 0.907 and 0.699. In addition, the cell count is 9590 and 8970 in assay [5] (setting [10]); 9880 and 9910 in assay [5] (setting [11]). The molecule was classed as inactive in assay [6]. In addition, in assay [7], the z-score was -1.21 (inactive) and -0.605 (inactive).
On to `CC1CCN(CC[C@H]2CCCN2S(=O)(=O)c2cccc(O)c2)CC1`, for which the period change in assay [1] is 0.055 h (inactive). The inhibition in assay [2] is -3% (inactive). The fluorescence ratio (interference) in assay [3] was 1 (inactive). Besides, the remaining activity in assay [4] is 106% (inactive). Further, the fold change was 0.975 (inactive) and 0.908 (inactive) in assay [5] (setting [8]); 1.72 and 0.97 in assay [5] (setting [9]). In addition, the cell count in assay [5] (setting [10]) is 9460 and 8490; in assay [5] (setting [11]) it was 9700 and 9350. In addition, the molecule was classed as inactive in assay [6]. For the same molecule, the z-score in assay [7] was -0.155 (inactive) and -0.32 (inactive).
With `O=C1NC(c2cccc([N+](=O)[O-])c2)=CCN1c1ccccc1O`, the period change in assay [1] is -0.125 h (inactive). The inhibition in assay [2] was -4% (inactive). In assay [3], the fluorescence ratio (interference) was 1 (inactive). For the same molecule, in assay [4], the remaining activity was 111% (inactive). Besides, the fold change in assay [5] (setting [8]) was 0.967 (inactive) and 1.03 (inactive) and 0.928 (inactive); in assay [5] (setting [9]) it was 1.12 and 1.35 and 0.882. Moreover, the cell count in assay [5] (setting [10]) is 10200 and 5990 and 8100; in assay [5] (setting [11]) it was 10600 and 5810 and 8730. The outcome in assay [6] was inactive. In addition, the z-score in assay [7] was -0.245 (inactive) and 1.08 (inactive).
Turning to `O=c1onc2cnc3ccccc3n12`, in assay [1], the period change is 0.13 h (inactive). Further, the inhibition in assay [2] was 0% (inactive). For the same molecule, the fluorescence ratio (interference) in assay [3] is 1 (inactive). Moreover, in assay [4], the remaining activity is 108% (inactive). The fold change was 1.09 (inactive) and 0.945 (inactive) and 0.946 (inactive) in assay [5] (setting [8]); 1.29 and 1.08 and 0.805 in assay [5] (setting [9]). For the same molecule, the cell count in assay [5] (setting [10]) is 8010 and 5220 and 7630; in assay [5] (setting [11]), 7350 and 5530 and 8060. In addition, in assay [6], the result was inactive. The z-score in assay [7] is 0.125 (inactive) and 0.635 (inactive).
